Rows were chosen to be rich in hits. Some 19% of all compounds tested hit in one or more screens of this group.
DT40 TDP1 CPT: qHTS for Inhibitors of human tyrosyl-DNA phosphodiesterase 1 (TDP1): qHTS in cells in presence of CPT | Potency, µM (top dose mostly 46.2 µM), inactives show at the highest dose activity change, negative = growth inhibition, actives largely listed as inhibitors | 12% of 420,000 active | chicken DT40 Tdp1-/-;hTDP1 cells + 20 nM CPT, ATP luminescence, 48 h; also: nearly all actives have a fitted effect of over 55% in size
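Chicken DT40 Tdp1-/- cells complemented with human TDP1, 400 cells/well, exposed to compounds plus 20 nM camptothecin for at least 48 h at 37 C; viability read as ATP content by CellTiter-Glo luminescence.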
KB-V1 cytotox: qHTS assay for MDR1-selective chemotherapeutics: Primary screen using the drug-selected MDR subline cells KB-V1; 3.4% of 400,000 active; Potency, µM (series often up to 46.1 µM), hits mostly cytotoxic; KB-V1 MDR cells viability, CellTiter-Glo, 72 h; also: nearly all actives have a fitted effect of over 60% in size
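Cytotoxicity toward P-gp-expressing KB-V1 cells was determined as loss of CellTiter-Glo luminescence after 72 h at 37 degrees C. Compounds were tested in quantitative HTS format across a concentration range, with curves fitted to normalized data.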
KB-3-1 tox: qHTS assay for MDR1-selective chemotherapeutics: Primary screen using the parental adenocarcinoma cell KB-3-1. Potency, µM (highest dose often 46.1 µM), actives largely listed as cytotoxic. KB-3-1 viability, CellTiter-Glo ATP luminescence, 72 h. 1.4% of 400,000 active; also: nearly all actives have a fitted effect of over 60% in size
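Viability of parental KB-3-1 cells, measured by CellTiter-Glo luminescence, followed a 72 h incubation at 37 °C with pinned compounds in phenol-red-free DMEM containing 10% FBS.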
DT40 TDP1 no CPT: qHTS for Inhibitors of human tyrosyl-DNA phosphodiesterase 1 (TDP1): qHTS in cells in absence of CPT. Potency, µM (highest dose often 46.2 µM), for inactives: top-dose activity change, negative = growth inhibition, usual class: inhibitors. 15% of 420,000 active. DT40 Tdp1-/- hTDP1 cells, no CPT, ATP luminescence, 48 h; also: nearly all actives have a fitted effect of over 55% in size
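No-CPT arm: Tdp1-/-;hTDP1 DT40 cells (400/well) plus compounds, incubated ≥48 hr at 37 °C. Readout CellTiter-Glo luminescence.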
HT1080-NT tox: qHTS for induction of synthetic lethality in tumor cells producing 2HG: qHTS for the HT-1080-NT fibrosarcoma cell line; 1.6% of 360,000 active; Potency, µM (top dose mostly 46.1 µM), inactives show top-dose activity, negative = less viability, hits mostly cytotoxic; HT-1080-NT fibrosarcoma viability, CellTiter-Glo ATP luminescence, 48 h; AID 686970, 2013;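 also: NT is the 2HG producing partner of a matched IDH1 knockdown line; 0% = DMSO-treated cells and -100% = media-only wells without cells; nearly all actives have a fitted effect of over 55% in size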
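HT-1080-NT fibrosarcoma cells (2HG-overproducing), 750 cells/well in RPMI with 5% FBS, dosed after 2 h and incubated 48 h at 37C. CellTiter-Glo luminescence normalized to DMSO and no-cell wells; concentration-response curves fitted and classed.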
HT1080 IDH1KD tx: qHTS for induction of synthetic lethality in tumor cells producing 2HG: qHTS for the HT-1080-IDH1KD cell line; HT-1080 IDH1 knockdown viability, ATP luminescence, 48 h; Potency, µM (top dose mostly 46.1 µM), inactives show top-dose activity, negative = toxicity, hits mostly cytotoxic; 2% of 360,000 active; AID 686971, 2013;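 also: 0% = DMSO wells and -100% = cell-free medium wells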
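CellTiter-Glo luminescence after 48 h compound exposure at 37 degrees C of IDH1-knockdown HT-1080 cells in 5% FBS RPMI. %Activity scaled between DMSO wells and cell-free media wells, with curves fitted and assigned curve classes.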
Starred values were filed as active, the others as inactive; i = inactive; ? = inconclusive; . = not tested or not shown; ! = repeats disagree; [ ] = another dose, or the depositor's remark. Calls follow the shape of the dose curve; as a rule, active = well fitted curve in the direction sought with a large enough effect; inconclusive = small, poorly fitted or top-dose-only effect, or another doubt; inactive = no such curve, though single readings can be large; an effect the other way counts as inactive or inconclusive. Unless noted, % is scaled to controls: 0 for no effect and ±100 for the full control effect; potency is read from the fitted curve at half-maximal effect.

SMILES	DT40 TDP1 CPT	KB-V1 cytotox	KB-3-1 tox	DT40 TDP1 no CPT	HT1080-NT tox	HT1080 IDH1KD tx
Cc1c(Cl)cnc(NC(=O)COC(=O)c2cc3c(s2)CCC(C)C3)c1Cl (configuration not stated)	-28.1%	i	i	?	1.3%	7.1%
Cc1ccc(/C=N/NC(=O)NN(C)c2ncc(C(F)(F)F)cc2Cl)cc1	-24.2%	i	i	?	-29.6%	?
COc1ccccc1-n1c(=O)c(C#N)c(-c2ccc([N+](=O)[O-])cc2)c2cc(C(=O)c3ccccc3O)cnc21	-11.8%	?	?	5.3%	7.2%	4.7%
COc1ccc(C2NC(=O)NC(C)=C2C(=O)OCC2CCCCC2)cc1OC (configuration not stated)	-26.7%	i	i	?	-12.9%	20.7%
CC(NC(=O)c1cc([N+](=O)[O-])cc([N+](=O)[O-])c1)C1CC2CCC1C2 (configuration not stated)	-22.7%	?	i	?	-1.2%	-18.2%
COc1cc(CNc2ccc3[nH]c(=O)[nH]c3c2)ccc1OCc1ccc(F)cc1Cl	?	i	i	?	?	-12.5%
CCc1cccc(CC)c1NC(=S)NCCc1c(C)[nH]c2ccccc12	?	i	?	?	-14.8%	-15.2%
Cc1onc(-c2ccccc2)c1C(=O)OCC(=O)Nc1ccccc1Cl	?	?	i	18.4µM*	-9.3%	-4.8%
COc1ccc(C(=O)NCC2Cc3cc(C)cc(-c4nc5ccccc5s4)c3O2)c(OC)c1OC (configuration not stated)	8.9%[9.04 µM]	.	.	-10.0%	.	.
CCCc1nc2oc3c(NCC4CCCO4)ncnc3c2c2c1COC(C)(C)C2 (configuration not stated)	29.1µM*	?	i	?	-0.8%	-1.3%
Cc1ccc(C)c(S(=O)(=O)C(C#N)c2nc3ccccc3nc2N2CCOCC2)c1 (configuration not stated)	-19.1%	11.6µM*	?	?	-11.2%	-9.9%
COC(=O)CSc1nnc(-c2ccccc2OC)o1	-16.6%	i	i	-0.9%	7.4%	-8.0%
COc1ccc(Br)c(C(=O)Nc2ccc(F)cc2)c1	-7.4%	i	i	-4.7%	8.1%	-0.3%
C/C(=N\NC(=O)CCc1ccc(S(=O)(=O)N2CCOCC2)cc1)c1ccc(Br)cc1	6.0%	?	i	3.9%	2.2%	1.1%
Cc1ccc(N2C(=O)C3C4C=CC(CNC(=S)Nc5cccc(Cl)c5)(O4)C3C2=O)cc1 (configuration not stated)	?	11.6µM*	i	14.6µM*	-2.7%	-4.1%
CN(C)Cc1ccccc1-c1cncnc1NC1CC1	-2.7%	.	.	-12.9%	.	.
OC[C@H]1O[C@@H](c2nc(-c3ccc(Br)cc3)no2)C[C@@H]1O	-24.5%	i	i	?	5.9%	9.2%
O=c1cnn(Cc2ccc(F)cc2)c2ccccc12	?	i	i	?	3.7%	0.3%
CN(Cc1ccc(Cl)cc1Cl)C(=O)c1cc(=O)c2ccccc2o1	?	i	i	23.1µM*	-8.3%	-15.8%
N/C(Cc1ccccc1)=N\OC(=O)c1cccc2ccccc12	?	i	?	?	?	20.6µM*
O=C(NCc1ccccn1)c1ccccc1OCc1ccc(Cl)cc1Cl	?	i	i	?	-0.1%[9.24 µM]	-2.6%
COc1ccccc1OCCCn1c(C)c(C#N)c2ccccc21	20.6µM*	?	?	25.9µM*	-6.0%	-12.4%
Cc1ccc(C(=O)N(CC(=O)NC2CCCCC2)c2ccccc2C)s1	?	?	i	23.1µM*	6.6%	-4.7%
Nc1nc(-c2ccc(Cl)cc2)cc(C(F)(F)F)n1	-16.0%	i	i	-1.3%	8.2%	?
COC(=O)CCS(=O)(=O)c1nc(-c2ccccc2)cc(C(F)(F)F)n1	3.26µM*	?	i	2.31µM*	7.08µM*	3.55µM*
SMILES	DT40 TDP1 CPT	KB-V1 cytotox	KB-3-1 tox	DT40 TDP1 no CPT	HT1080-NT tox	HT1080 IDH1KD tx
CC(C)(C)c1ccc(C(=O)N2CCC(c3noc(-c4ccc(S(=O)(=O)N5CCCC5)cc4)n3)CC2)cc1	20.6µM*	.	.	18.4µM*	.	.
CCOC(=O)N1CCC(NC(=O)c2ccc3c(c2)N(Cc2ccccc2)C(=O)c2ccccc2S3=O)CC1 (configuration not stated)	-0.8%	i	i	-2.1%	.	.
COc1cccc(C2=NOC(C(=O)NC(C)(C)C)C2)c1 (configuration not stated)	-3.1%	i	i	-0.3%	8.1%	-17.0%
CCCCOc1ccc(C(=O)Nc2cccc(C)n2)cc1	?	16.4µM*	?	?	-6.3%	3.2%
COc1ccc(-c2nc3ccccc3o2)cc1NC(=O)c1cc(Br)ccc1OC	12.9%	i	i	8.7%	.	.
Cc1cc(C)c(OCCCCN(C)Cc2ccccc2)c(C)c1	?	i	i	23.1µM*	-17.2%	-2.3%
CN(C)c1ccc(C(=O)NCc2ccc3c(c2)CCN3C(=O)c2ccccc2)cc1	16.4µM*	i	i	?	.	.
O=C(NCc1ccco1)C1CCN(S(=O)(=O)c2cccc([N+](=O)[O-])c2)CC1	-8.3%	?	i	-1.1%	-7.1%	-7.4%
CCOC(=O)C1CCN(C(=O)c2cccc(S(=O)(=O)NCc3ccccc3)c2)CC1	-24.6%	i	i	?	4.7%	6.0%
O=C(CS(=O)(=O)c1ccccc1)NCc1ccc(Cl)cc1	-11.2%	i	i	10.1%	20.4%	17.6%
COc1cccc(NC(=O)c2ccc(NC(=O)C(C)(C)C)cc2)c1	?	23.1µM*	i	?	-1.3%	-10.1%
CCN(CC)S(=O)(=O)c1ccc(-c2nnc(SCC(N)=O)n2CC)cc1	2.4%	i	i	-0.3%	-2.0%	3.2%
CC(C)Cn1c(-c2ccccc2Cl)nc2ccccc21	?	i	i	16.4µM*	.	.
Cc1ccc(Cn2c(=N)n(CC(O)COc3ccccc3)c3ccccc32)cc1 (configuration not stated)	18.4µM*	16.4µM*	i	9.2µM*	-20.8%	?
O=C(NC(C(=O)N/N=C/c1c2ccccc2cc2ccccc12)c1n[nH]c(=O)c2ccccc12)c1ccccc1 (configuration not stated)	8.2µM*	i	i	10.3µM*	-2.6%	-4.1%
COC(=O)c1cccc(Nc2ncnc3sccc23)c1	20.6µM*	i	i	?	-8.1%	-17.3%
COc1ccc(CCNC(=O)c2ccc(SC)cc2OC)cc1	-14.2%	i	i	?	-5.5%	-22.3%

Screening data deposited in PubChem by National Center for Advancing Translational Sciences (NCATS).
